The panel holds about 79,000 compounds, 15% with a hit somewhere; the sample as a whole holds those more often. The source made the active and inactive calls. Cut-off read from the data, not from the text of the source: active = growth inhibition above about 70%; inactive = the rest.
Tests used:
[1] = NCI Yeast Anticancer Drug Screen. Data for the rad52 strain (AID 147);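 note: 0% = growth of vehicle-treated control cultures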; conditions: S. cerevisiae rad52 mutant growth inhibition, active compounds read high
Outline: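 Inhibition of yeast growth, referenced to vehicle controls, was the measured output for a strain with defective DNA damage repair.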

[2] = NCI Yeast Anticancer Drug Screen. Data for the wt1 strain (AID 149);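 note: 0% = growth of vehicle-treated wt1 cultures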; conditions: S. cerevisiae wt1 strain (SPY 50644) growth inhibition, active compounds read high
Outline: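 Compounds are added to wt1 yeast cultures. Growth is then measured. Inhibition is expressed relative to vehicle-treated controls.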

[3] = NCI Yeast Anticancer Drug Screen. Data for the rad50EPP+ strain (AID 151);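 note: 0% = growth of vehicle-treated control cultures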; conditions: S. cerevisiae rad50 mutant strain, active compounds read high
Outline: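 Genetically defined yeast (rad50EPP+, DNA damage repair alteration) is grown with compound, and inhibition of growth is expressed relative to vehicle-treated controls.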

[4] = NCI Yeast Anticancer Drug Screen. Data for the mgt1 strain (AID 153); conditions: S. cerevisiae mgt1 mutant growth inhibition, active compounds read high
Outline: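 In the mgt1 strain, test compounds were added and growth inhibition was determined relative to vehicle-treated controls.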

[5] = NCI Yeast Anticancer Drug Screen. Data for the rad50 strain (AID 155);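 note: 0% = growth of vehicle-only cultures of the same strain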; conditions: S. cerevisiae rad50 strain growth inhibition, active compounds read high
Outline: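 Inhibition values express reduced yeast growth in compound-treated cultures relative to vehicle-treated controls.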

[6] = NCI Yeast Anticancer Drug Screen. Data for the mec2-1 strain (AID 157); conditions: S. cerevisiae mec2-1 strain, active compounds read high
Outline: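 Each compound was tested on mec2-1 yeast, a strain altered in DNA damage repair or cell cycle control. Growth inhibition is reported relative to vehicle.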

[7] = NCI Yeast Anticancer Drug Screen. Data for the rad14 strain (AID 159);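 note: 0% = growth of vehicle-treated control cultures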; conditions: S. cerevisiae rad14 strain growth inhibition, active compounds read high
Outline: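 A mutant yeast strain defective in DNA damage repair is treated with compound; inhibition of its growth is scored against untreated, vehicle-exposed cultures.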

[8] = NCI Yeast Anticancer Drug Screen. Data for the sgs1 mgt1 strain (AID 161);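 note: 0% = growth of cultures given vehicle only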; conditions: S. cerevisiae sgs1 mgt1 strain, active compounds read high
Outline: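 Read-out: growth inhibition vs vehicle controls. Cells: mutant yeast strain deficient in DNA damage repair.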

[9] = NCI Yeast Anticancer Drug Screen. Data for the CLN2oe strain (AID 163);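 note: 0% = growth of vehicle-only control cultures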; conditions: S. cerevisiae CLN2oe strain, active compounds read high
Outline: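 First, the altered yeast strain was treated with each compound; second, its growth was measured; finally, inhibition was derived by comparison with vehicle controls.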

[10] = NCI Yeast Anticancer Drug Screen. Data for the cln2 rad14 strain (AID 165);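 note: 0% = growth equal to vehicle treated cultures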; conditions: S. cerevisiae cln2 rad14 strain, active compounds read high
Outline: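 Test compounds were added to cln2 rad14 yeast cultures; inhibition of growth was then determined by comparison with vehicle treatment.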

[11] = NCI Yeast Anticancer Drug Screen. Data for the bub3 strain (AID 167); conditions: S. cerevisiae bub3 mutant strain, active compounds read high
Outline: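 Steps: expose the mutant yeast strain to compound; grow alongside vehicle-treated cultures; measure growth; express inhibition against the vehicle cultures.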

[12] = NCI Yeast Anticancer Drug Screen. Data for the wt2 strain (AID 169);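 note: 0% = growth of vehicle-treated yeast cultures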; conditions: S. cerevisiae wt2 strain growth inhibition, active compounds read high
Outline: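 The panel's yeast strains carry defined changes in DNA repair or cell cycle genes. Each strain is grown with compound, and growth loss is scored relative to vehicle.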

[13] = NCI Yeast Anticancer Drug Screen. Data for the mlh1 strain (AID 171);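 note: 0% = growth of vehicle-treated control cultures of the same strain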; conditions: S. cerevisiae mlh1 strain growth inhibition, active compounds read high
Outline: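 Inhibition values reflect reduced yeast growth in the presence of compound, referenced to vehicle controls, using a strain chosen for its alteration in DNA repair or cell cycle control.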

[14] = NCI Yeast Anticancer Drug Screen. Data for the sgs1 strain (AID 173);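 note: 0% = growth of vehicle-only control cultures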; conditions: S. cerevisiae sgs1 mutant, active compounds read high
Outline: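 Vehicle-treated cultures served as reference for growth inhibition of a yeast strain altered in DNA damage repair or cell cycle control after compound exposure.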

[15] = NCI Yeast Anticancer Drug Screen. Data for the mlh1 rad18 strain (AID 175); conditions: S. cerevisiae mlh1 rad18 strain growth inhibition, active compounds read high
Outline: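 Inhibition values reflect reduced growth of mutant yeast versus vehicle-treated controls following compound exposure; the mutations affect DNA damage repair.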

[16] = NCI Yeast Anticancer Drug Screen. Data for the rad18 strain (AID 177); conditions: S. cerevisiae rad18 mutant growth inhibition, active compounds read high
Outline: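 Steps: expose repair-mutant yeast to compound; measure growth; express as inhibition relative to vehicle control.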

[17] = at 5.0 µM (retest, dose inferred, filed as 0.5)
[18] = at 50.0 µM (retest, dose inferred, filed as 5.0)

Measured: growth inhibition

O=CNc1ccc2c(c1)C(=O)c1ccccc1-2
active: [1]; at 33.0 µM 94% | [1]; at 100.0 µM 97% | [2]; at 100.0 µM 85% | [3]; at 33.0 µM 86% | [3]; at 100.0 µM 95% | [4]; at 100.0 µM 97% | [5]; at 33.0 µM 93% | [5]; [18] 75% | [5]; at 50.0 µM 94.2% | [5]; at 100.0 µM 96% | [6]; at 100.0 µM 95% | [7]; at 100.0 µM 96% | [9]; at 100.0 µM 75% | [11]; at 100.0 µM 87% | [12]; at 100.0 µM 96% | [13]; at 33.0 µM 72% | [13]; at 100.0 µM 97% | [14]; at 100.0 µM 94% | [16]; at 100.0 µM 94%
inactive: [1]; at 1.2 µM 8% | [1]; at 3.7 µM 15% | [1]; at 11.0 µM 40% | [2]; at 1.2 µM -2% | [2]; at 3.7 µM -1% | [2]; at 11.0 µM 8% | [2]; at 33.0 µM 27% | [3]; at 1.2 µM 5% | [3]; at 3.7 µM 12% | [3]; at 11.0 µM 26% | [4]; at 1.2 µM 4% | [4]; at 3.7 µM 5% | [4]; at 11.0 µM 9% | [4]; at 33.0 µM 47% | [5]; at 1.2 µM 13% | [5]; at 3.7 µM 22% | [5]; [17] 7% | [5]; at 11.0 µM 37% | [6]; at 1.2 µM 3% | [6]; at 3.7 µM 4% | [6]; [17] 6% | [6]; at 11.0 µM 3% | [6]; at 33.0 µM 36% | [6]; [18] 37% | [6]; at 50.0 µM 37.7% | [7]; at 1.2 µM 5% | [7]; at 3.7 µM 9% | [7]; at 11.0 µM 14% | [7]; at 33.0 µM 46% | [8]; [17] 5% | [8]; [18] 55% | [8]; at 50.0 µM 19.3% | [9]; at 1.2 µM 10% | [9]; at 3.7 µM 10% | [9]; at 11.0 µM 18% | [9]; at 33.0 µM 37% | [10]; [17] -15% | [10]; [18] -5% | [10]; at 50.0 µM 26.8% | [11]; at 1.2 µM 9% | [11]; at 3.7 µM 0% | [11]; [17] -6% | [11]; at 11.0 µM 16% | [11]; at 33.0 µM 61% | [11]; [18] 66% | [11]; at 50.0 µM 62.9% | [12]; at 1.2 µM -2% | [12]; at 3.7 µM 0% | [12]; at 11.0 µM 8% | [12]; at 33.0 µM 48% | [13]; at 1.2 µM 3% | [13]; at 3.7 µM 10% | [13]; at 11.0 µM 16% | [14]; at 1.2 µM -2% | [14]; at 3.7 µM 0% | [14]; at 11.0 µM 6% | [14]; at 33.0 µM 52% | [15]; [17] 4% | [15]; [18] 61% | [15]; at 50.0 µM 69.5% | [16]; at 1.2 µM 2% | [16]; at 3.7 µM 3% | [16]; at 11.0 µM 7% | [16]; at 33.0 µM 52%

Cc1ccc(NN(NC(=O)OC(C)C)C(=O)OC(C)C)cc1
active: [15]; at 50.0 µM 78.8%
inactive: [1]; at 1.2 µM -2% | [1]; at 3.7 µM -2% | [1]; at 11.0 µM 0% | [1]; at 33.0 µM 8% | [1]; at 100.0 µM 17% | [2]; at 1.2 µM 2% | [2]; at 3.7 µM 7% | [2]; at 11.0 µM 4% | [2]; at 33.0 µM 7% | [2]; at 100.0 µM 11% | [3]; at 1.2 µM 5% | [3]; at 3.7 µM 13% | [3]; at 11.0 µM 25% | [3]; at 33.0 µM 50% | [3]; at 100.0 µM 64% | [4]; at 1.2 µM 0% | [4]; at 3.7 µM -3% | [4]; at 11.0 µM 1% | [4]; at 33.0 µM 14% | [4]; at 100.0 µM 13% | [5]; at 1.2 µM -1% | [5]; at 3.7 µM 0% | [5]; [17] 3% | [5]; at 11.0 µM -1% | [5]; at 33.0 µM 8% | [5]; [18] 35% | [5]; at 50.0 µM 23.1% | [5]; at 100.0 µM 13% | [6]; at 1.2 µM 3% | [6]; at 3.7 µM 5% | [6]; [17] 1% | [6]; at 11.0 µM 8% | [6]; at 33.0 µM 13% | [6]; [18] 5% | [6]; at 50.0 µM 6.1% | [6]; at 100.0 µM 15% | [7]; at 1.2 µM -2% | [7]; at 3.7 µM -1% | [7]; at 11.0 µM -1% | [7]; at 33.0 µM 1% | [7]; at 100.0 µM 8% | [8]; [17] 15% | [8]; [18] 19% | [8]; at 50.0 µM 29.6% | [9]; at 1.2 µM -3% | [9]; at 3.7 µM -11% | [9]; at 11.0 µM -5% | [9]; at 33.0 µM 1% | [9]; at 100.0 µM 5% | [10]; [17] 14% | [10]; [18] 27% | [10]; at 50.0 µM 28.6% | [11]; at 1.2 µM -5% | [11]; at 3.7 µM -3% | [11]; [17] 17% | [11]; at 11.0 µM -1% | [11]; at 33.0 µM 6% | [11]; [18] 38% | [11]; at 50.0 µM 2.1% | [11]; at 100.0 µM 17% | [12]; at 1.2 µM -1% | [12]; at 3.7 µM -1% | [12]; at 11.0 µM 0% | [12]; at 33.0 µM 7% | [12]; at 100.0 µM 11% | [13]; at 1.2 µM 0% | [13]; at 3.7 µM 2% | [13]; at 11.0 µM 5% | [13]; at 33.0 µM 7% | [13]; at 100.0 µM 8% | [14]; at 1.2 µM 1% | [14]; at 3.7 µM 1% | [14]; at 11.0 µM 5% | [14]; at 33.0 µM 14% | [14]; at 100.0 µM 15% | [15]; [17] 16% | [15]; [18] 62% | [16]; at 1.2 µM -3% | [16]; at 3.7 µM -4% | [16]; at 11.0 µM 1% | [16]; at 33.0 µM 12% | [16]; at 100.0 µM 21%
